Measured values as given in PubChem BioAssay (EPA / NIEHS).
Results filed as inconclusive are left out. The source made the active and inactive calls. Rule for the calls, unless noted: active = hit-call score of the fitted dose curve at least 0.9, where 1 is the maximum; inactive = score below 0.9.

Legend:
[1] = STM_H9_NormalizedViability: Cytotoxicity Assessment at 120 hours in the Stemina devTOX quickPredict H9 human embryonic stem cell (hESC)-based Assay (AID 2283784; active = hit-call score of the fitted dose curve at least 0.9, where 1 is the maximum)
How it was run: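 Pluripotent H9 hESCs were exposed, with chemical and media replaced every 24 h. Viability was read by CellTiter-Fluor fluorescence, background-corrected and normalized to the 0.1% DMSO neutral control per plate. Loss of signal was fitted.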

[2] = CCTE_Shafer_MEA_acute_firing_rate_mean: CCTE's Neural Acute Assay for Mean Firing Rate, Shafer Lab (AID 2284009);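 note: analyzed for loss of signal so actives lower firing rate relative to DMSO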
How it was run: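 Read-out: well-mean spike rate (spikes/recording length/electrodes), % change from 40 min pre-dose baseline to 40 min with compound. Rat cortical cultures, DIV 13 or 15, 37 C; 0.03-40 uM; DMSO as negative control.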

[3] = CCTE_Harrill_HTTr_Viability_MCF7: CCTE's 6-hour Cell Viability Assessment for the High-Throughput Transcriptomics (HTTr) Platform, in MCF-7 cells cultured in DMEM + 10% fetal bovine serum, Harrill Lab (AID 2284010)
How it was run: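 MCF-7 cells in DMEM + 10% FBS, 384-well, exposed 6 h to an eight-point dilution series. Membrane integrity scored by high-content imaging of propidium iodide exclusion; bidirectional fit versus DMSO.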

[4] = CCTE_Harrill_HTTr_Apoptosis_MCF7: CCTE's 6-hour Apoptosis Assessment for the High-Throughput Transcriptomics (HTTr) Platform, in MCF-7 cells cultured in DMEM + 10% fetal bovine serum, Harrill Lab (AID 2284011)
How it was run: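 Read-out: CellEvent Caspase 3/7 Green signal by high content imaging, gain-of-signal indicating apoptosis. MCF-7 cells, DMEM + 10% FBS, eight-point dilution series, 6 h exposure. Curves fitted bidirectionally relative to DMSO negative control.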

[5] = CCTE_Shafer_MEA_acute_burst_number: CCTE's Neural Acute Assay for Single-Electrode Bursts, Shafer Lab (AID 2284013)
How it was run: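 Rat cortical cultures, DIV 13/15; 40 min baseline, then 40 min with compound 0.03-40 uM, 37 C. Spikes: 300-5000 Hz band-pass, threshold 8x rms noise. Readout = % change in single-electrode bursts vs baseline, loss-of-signal fit.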

[6] = CCTE_Shafer_MEA_acute_burst_duration_mean: CCTE's Neural Acute Assay for Mean Burst Duration, Shafer Lab (AID 2284014);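 note: hits are decreases in mean burst duration relative to DMSO controls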
How it was run: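 Primary rat cortical neurons on 16-electrode MEA wells, treated on DIV 13 or 15 with compound (0.03-40 uM; ≥3 wells each). 40-min baseline and 40-min exposure recordings at 37 C; percent change in mean burst duration per well versus DMSO.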

[7] = CCTE_Shafer_MEA_acute_per_burst_spike_number_mean: CCTE's Neural Acute Assay for Average Number of Spikes Per Burst, Shafer Lab (AID 2284015);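 note: hits are decreases in mean spikes per burst versus baseline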
How it was run: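 Primary rat cortical neurons on 48-well MEA plates, treated on DIV 13 or 15 at 0.03-40 uM. Spontaneous activity recorded 40 min before and 40 min after compound at 37 C; percent change in mean spikes per single-electrode burst per well, fitted in the loss direction versus DMSO.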

[8] = CCTE_Shafer_MEA_acute_interburst_interval_mean: CCTE's Neural Acute Assay for Mean Interburst Interval, Shafer Lab (AID 2284016);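 note: percent change of mean interburst interval versus each well's own pre-dose baseline; curves fitted for decrease in interburst interval relative to DMSO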
How it was run: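 Primary rat cortical neurons on 16-electrode MEA wells were recorded 40 min at baseline on DIV 13 or 15, then 40 min after compound (0.03-40 uM), at 37 C. Value is percent change in mean interburst interval per well, DMSO as negative control.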

[9] = CCTE_Shafer_MEA_acute_burst_percentage_mean: CCTE's Neural Acute Assay for Percentage of Spikes in a Burst, Shafer Lab (AID 2284017)
How it was run: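 Primary rat cortical neurons on 16-electrode MEA wells; 40 min baseline recorded at DIV 13 or 15, then 40 min after compound (0.03-40 uM) at 37 C. Well-mean fraction of spikes in single-electrode bursts; percent change from baseline, DMSO as negative control.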

[10] = CCTE_Shafer_MEA_acute_burst_percentage_std: CCTE's Neural Acute Assay for Standard Deviation of Burst Percentage, Shafer Lab (AID 2284018);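 note: fitted in the negative direction so actives lower burst percentage SD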
How it was run: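 Primary rat cortical neurons on 16-electrode MEA wells were recorded 40 min at baseline (DIV 13 or 15), then 40 min after compound (0.03-40 uM), at 37 C. Well value is SD across electrodes of spikes-in-bursts/total spikes; endpoint is percent change, DMSO-referenced.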

[11] = CCTE_Shafer_MEA_acute_per_network_burst_spike_number_mean: CCTE's Neural Acute Assay for Average Number of Spikes in a Network Burst, Shafer Lab (AID 2284019)
How it was run: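 Primary rat cortical neurons on 16-electrode MEA wells, DIV 13 or 15, 37 C; 40-min baseline then 40-min recording with compound (0.03-40 uM). Spikes per network burst (total spikes/number of bursts) expressed as percent change from baseline, DMSO reference.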

[12] = CCTE_Shafer_MEA_acute_per_network_burst_spike_number_std: CCTE's Neural Acute Assay for Standard Deviation of Number of Spikes in a Network Burst, Shafer Lab (AID 2284020);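 note: fitted for decrease in spike-number SD versus DMSO so actives lower it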
How it was run: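 Primary rat cortical neurons on 48-well MEAs (16 electrodes/well) recorded at DIV 13 or 15: 40-min baseline, then 40 min with compound (0.03-40 uM), 37 C. Value is percent change in SD of spikes per network burst, relative to DMSO.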

[13] = CCTE_Shafer_MEA_acute_per_network_burst_electrodes_number_mean: CCTE's Neural Acute Assay for Mean Number of Electrodes in a Network Burst, Shafer Lab (AID 2284021);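 note: curves fitted for decreases only so hits reduce electrodes per burst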
How it was run: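 Readout: % change in mean electrodes active per network burst, post- vs pre-treatment, each well. Spikes detected at 8x rms noise after 300-5000 Hz band-pass; rat cortical cultures, DIV 13/15, compounds 0.03-40 uM, DMSO baseline.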

[14] = CCTE_Shafer_MEA_acute_network_burst_percentage: CCTE's Neural Acute Assay for Percentage of Network Bursts, Shafer Lab (AID 2284022);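 note: curves fitted for loss so actives lower network burst percentage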
How it was run: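 Rat cortical cultures, DIV 13/15; 20 min equilibration, 40 min baseline, compound 0.03-40 uM, 40 min recording, 37 C. Spikes: 300-5000 Hz band-pass, threshold 8x rms noise. Readout: % change in network-burst spike fraction; loss direction vs DMSO.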

[15] = CCTE_Shafer_MEA_acute_cross_correlation_area: CCTE's Neural Acute Assay for Area of Cross Correlation, Shafer Lab (AID 2284024);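 note: area under pooled inter-electrode spike cross-correlation near zero lag as percent change from own baseline; curves fitted for loss of cross-correlation area so actives lower synchrony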
How it was run: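 Rat cortical cultures, DIV 13/15, MEA; spikes detected at 8x rms noise (300-5000 Hz band-pass). Compound 0.03-40 uM, ≥3 wells each. Readout: % change in pooled inter-electrode cross-correlation area vs own baseline; DMSO negative control.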

[16] = CCTE_Shafer_MEA_acute_cross_correlation_HWHM: CCTE's Neural Acute Assay for Cross Correlation at Half Width at Half Maximum, Shafer Lab (AID 2284026);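 note: spontaneous network firing of rat primary cortical neurons on multiwell microelectrode arrays; percent change per well from pre-dose baseline in spike cross-correlogram half width; hits are a decrease in cross-correlogram half width relative to DMSO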
How it was run: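 Read-out: half width at half maximum of action-potential cross-correlogram, percent change versus pre-treatment baseline, fitted in loss direction against DMSO. Rat cortical cultures, DIV 13 or 15, dosed 0.03-40 uM, 40-min recordings at 37 C.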

[17] = CCTE_Shafer_MEA_acute_synchrony_index: CCTE's Neural Acute Assay for Synchrony, Shafer Lab (AID 2284027);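 note: network synchrony index of spontaneous spiking in primary rat cortical neurons on MEAs; fitted for loss of signal so actives lower synchrony relative to DMSO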
How it was run: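 Primary rat cortical neurons on 48-well MEAs, dosed at 0.03–40 uM on DIV 13 or 15. Spikes are recorded for 40 min at 37C before and after exposure, and synchrony index (0–1) is expressed as percent change from baseline per well.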

[18] = CCTE_Shafer_MEA_acute_AB: CCTE's Alamar Blue Assay for Cytotoxicity in the Neural Acute Assay, Shafer Lab (AID 2284069; active = hit-call score of the fitted dose curve at least 0.9, where 1 is the maximum;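 note: active compounds lower the viability signal compared with DMSO wells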)
How it was run: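 Read-out: resazurin fluorescence (ex 544, em 590 nm) after CTB reagent at 1:6 dilution in fresh media. Cells: primary rat cortical neuron networks, DIV 13 or 15, chemically exposed on MEA plates; DMSO as negative control/baseline.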

IYD (gene 389434) = assay: CCTE_GLTED_hIYD: CCTE's human Iodotyrosine Deiodinase (xIYD) Inhibition Assay, Great Lakes Toxicology and Ecology Division (GLTED) Lab (AID 2284317; active = hit-call score of the fitted dose curve at least 0.9, where 1 is the maximum;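 note: cell-free human IYD enzyme made in baculovirus insect cells; iodide freed from monoiodotyrosine measured by cerium arsenite color change at 420 nm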)
How it was run: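 hIYD: baculovirus-expressed human IYD deiodinated monoiodotyrosine for 3 h with test chemical; free iodide was measured by Sandell-Kolthoff absorbance at 420 nm and normalized to MNT and DMSO/NaOH controls.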

Measured: AC50

c1cc[n+]2c(c1)-c1cccc[n+]1CC2
active: [1] 7.82 µM | IYD (gene 389434) 11.4 µM
inactive: all other assays above
